Reference: PubChem BioAssay AID1347074 (Center for Chemical Genomics, University of Michigan, 2019)
Hit rate of the full screen: of about 47,000 compounds, about 2,800 (6%) were called active. This excerpt belongs to a sample that is enriched for actives. Values without a mark were called inactive. No stated cut-off is given here; in the data, active means z-score above about 3 (passing the limit was not always enough); inactive means the rest.

Molecular target: Endoribonuclease Dicer (Homo sapiens) (UniProt Q9UPY3)
Sequence (Q9UPY3 whole entry, looked up): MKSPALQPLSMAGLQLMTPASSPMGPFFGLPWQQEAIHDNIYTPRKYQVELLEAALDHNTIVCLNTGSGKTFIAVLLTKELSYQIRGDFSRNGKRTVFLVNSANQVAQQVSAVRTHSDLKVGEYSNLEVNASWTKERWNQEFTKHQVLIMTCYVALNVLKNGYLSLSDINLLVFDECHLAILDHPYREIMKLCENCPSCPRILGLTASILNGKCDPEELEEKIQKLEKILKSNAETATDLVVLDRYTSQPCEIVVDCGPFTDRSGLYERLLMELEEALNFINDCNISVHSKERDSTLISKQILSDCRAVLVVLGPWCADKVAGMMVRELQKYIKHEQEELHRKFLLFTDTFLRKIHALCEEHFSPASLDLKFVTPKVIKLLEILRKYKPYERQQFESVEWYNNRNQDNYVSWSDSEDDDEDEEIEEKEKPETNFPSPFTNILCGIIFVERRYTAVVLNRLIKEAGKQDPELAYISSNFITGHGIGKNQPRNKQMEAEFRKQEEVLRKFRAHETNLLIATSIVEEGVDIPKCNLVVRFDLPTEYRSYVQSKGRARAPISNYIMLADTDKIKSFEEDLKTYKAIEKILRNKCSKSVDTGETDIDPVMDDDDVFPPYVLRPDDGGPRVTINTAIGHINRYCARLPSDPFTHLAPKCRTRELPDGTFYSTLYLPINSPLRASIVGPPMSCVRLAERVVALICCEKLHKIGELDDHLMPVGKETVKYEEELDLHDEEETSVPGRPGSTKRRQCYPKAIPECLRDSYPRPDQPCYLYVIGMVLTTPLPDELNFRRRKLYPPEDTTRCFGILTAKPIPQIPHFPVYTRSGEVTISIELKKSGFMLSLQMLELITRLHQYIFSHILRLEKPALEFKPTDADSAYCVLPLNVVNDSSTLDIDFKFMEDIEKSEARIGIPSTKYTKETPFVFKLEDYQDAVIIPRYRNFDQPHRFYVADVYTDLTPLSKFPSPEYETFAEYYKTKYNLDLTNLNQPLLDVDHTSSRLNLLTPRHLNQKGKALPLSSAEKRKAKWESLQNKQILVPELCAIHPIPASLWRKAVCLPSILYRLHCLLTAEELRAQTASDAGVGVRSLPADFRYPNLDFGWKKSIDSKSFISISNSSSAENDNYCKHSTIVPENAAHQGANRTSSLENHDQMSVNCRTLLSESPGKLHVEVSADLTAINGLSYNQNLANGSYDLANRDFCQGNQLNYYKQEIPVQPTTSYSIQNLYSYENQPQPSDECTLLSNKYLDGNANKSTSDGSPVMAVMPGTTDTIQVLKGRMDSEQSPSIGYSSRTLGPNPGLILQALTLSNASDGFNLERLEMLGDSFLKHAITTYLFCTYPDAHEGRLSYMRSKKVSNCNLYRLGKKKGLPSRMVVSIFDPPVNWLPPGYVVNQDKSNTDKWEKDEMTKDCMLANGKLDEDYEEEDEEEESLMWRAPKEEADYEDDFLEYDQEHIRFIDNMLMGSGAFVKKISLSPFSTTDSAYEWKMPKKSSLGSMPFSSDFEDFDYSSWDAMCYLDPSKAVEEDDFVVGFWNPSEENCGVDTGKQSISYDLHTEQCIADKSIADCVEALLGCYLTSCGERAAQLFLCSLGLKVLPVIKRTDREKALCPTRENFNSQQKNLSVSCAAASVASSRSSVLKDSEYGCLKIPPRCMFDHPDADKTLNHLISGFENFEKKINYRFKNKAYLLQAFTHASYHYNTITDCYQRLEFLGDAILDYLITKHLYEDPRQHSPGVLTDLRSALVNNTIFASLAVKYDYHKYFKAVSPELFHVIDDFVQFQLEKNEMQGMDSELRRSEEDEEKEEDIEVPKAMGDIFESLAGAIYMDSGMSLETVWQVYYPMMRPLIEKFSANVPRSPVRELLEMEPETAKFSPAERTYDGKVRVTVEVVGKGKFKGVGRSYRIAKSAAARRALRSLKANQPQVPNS
Experiment: inhibitors of Dicer pre-microRNA processing, primary screen, biochemical, cat-ELCCA, chemiluminescence (AID 1347074);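 further: plate controls were vehicle for no effect and no enzyme for full effect; higher signal means more uncleaved substrate so more Dicer inhibition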
Conditions: cat-ELCCA pre-miR-21 Dicer processing, at 25 µM, hits give high values

Row | SMILES | z-score
1 | Cc1ccc(S(=O)(=O)NC(=O)Nc2nc(-c3ccc(F)c(F)c3)cs2)cc1 | -0.18
2 | O=c1ccn(C2CCCO2)c(=O)n1Cc1ccccc1F (centres undefined) | 0.96
3 | NC(=O)c1c(NC(=O)c2sc3cc(Cl)ccc3c2Cl)sc2c1CCC2 | 0.57
4 | CSc1ccc(C2C(C(=O)OCC3CCCO3)=C(C)NC3=C2C(=O)CC(C)(C)C3)cc1 (centres undefined) | 0.6
5 | COc1cccc(-c2ccc(-c3noc(-c4cccc(OC)c4)n3)c(OC)n2)c1 | 0.01
6 | Oc1c(Cl)cc(Cl)c(Cl)c1Cc1c(O)c(Cl)cc(Cl)c1Cl | 13.8 (active)
7 | CCOC(=O)C1=C(O)CSC1=Nc1ccc(F)cc1 | 2.03
8 | Cc1cc(=O)[nH]c(SCc2cn3cccnc3n2)n1 | 3.69 (active)
9 | CCOc1ccc(NS(=O)(=O)c2ccc(Cl)cc2)cc1 | 0.5
10 | O=c1c(-c2ccc(OC3O[C@H](CO)[C@@H](O)[C@H](O)[C@H]3O)cc2)coc2cc(O)cc(O)c12 (some centres undefined) | 0.24
11 | CC(C)c1ccc(C2N3CC4(C)CN2CC(C)(C3)C4)cc1 (centres undefined) | 4.83 (active)
12 | c1ccc(Nc2ncnc3sc(-c4ccccc4)cc23)cc1 | 0.51
13 | CN(C)C(=O)Nc1ccc(C(C)(C)C)cc1 | 0.46
14 | Cc1nc2ccccc2c2c1C(=O)N(c1ccc(C(=O)OCC(=O)c3ccccc3)cc1)C2=O | 0.06
15 | O=C(c1cccnc1)N(c1ccc2oc(=O)sc2c1)S(=O)(=O)c1ccccc1 | 3.74 (active)
16 | Cc1sc2nc3n(c(=O)c2c1C)N=C(c1cccs1)CS3 | 1.1
17 | CC(=O)Nc1ccc(C(=O)CSc2nc3nc(C)cc(C)c3c(=O)[nH]2)cc1 | -0.34
18 | CC1CCc2c(sc3ncnc(SC(C)C(=O)O)c23)C1 (centres undefined) | -0.91
19 | Cc1cc(C)c2oc(-c3ccc(C)c(NC(=O)C(C)C)c3)nc2c1 | 0.37
20 | O=C(NCc1ccco1)c1nc2ncccn2n1 | 0.13
21 | Nc1nc2c(c(=O)[nH]1)C(c1ccccc1F)CC(=O)N2 (centres undefined) | -1.01
22 | Cc1[nH]nc2oc(=O)c([N+](=O)[O-])c(C)c12 | -1.74
23 | CCOC(=O)/C(C#N)=C/N=C(N/N=C(\C)c1cc2ccccc2o1)SC | -2.01
24 | COc1ccc(C2CC(=O)C3=C(C2)Nc2ccccc2NC3c2cc(F)ccc2F)cc1 (centres undefined) | 3.99 (active)
25 | CCOC(=O)C(NC(=O)c1ccccc1)(OC(C)C)C(F)(F)F (centres undefined) | 0.49
26 | Cc1cc(C)c2c(n1)sc1c(=O)n(C)cnc12 | 1.74

Row | SMILES | z-score
27 | CCOC(=O)c1cnn2c1nc(Oc1cc(C(F)(F)F)cc(C(F)(F)F)c1)c1ccccc12 | -0.15
28 | Cc1cccn2cc(-c3cccc(S(=O)(=O)N4CCCCC4)c3)nc12 | 0.61
29 | C/C(=N\OC(=O)Nc1ccc(Cl)cc1)c1cc(-c2ccccc2)no1 | -0.26
30 | O=S(=O)(c1cc(Cl)ccc1Cl)N1c2ccccc2OC1c1ccc(Cl)c(Cl)c1 (centres undefined) | -0.36
31 | Cc1ccc(-c2ccc3c4ccccc4c(C(=O)C(F)(F)F)c-3o2)cc1 | -0.14
32 | COC(OC)c1nc(SCc2ccc(Cl)cc2)ncc1C(=O)O | -1.32
33 | C=CCc1ccc(OCc2ccc(C(=O)OC)cc2)c(OC)c1 | 0.92
34 | CCc1ccc(S(=O)(=O)Nc2cc(Cl)c3oc(=O)sc3c2)cc1 | 14.8 (active)
35 | COc1cccc(CNC2CS(=O)(=O)CC2O)c1 (centres undefined) | 0.5
36 | CC1=N/C(=C/c2ccccc2O)C(=O)O1 | 0.13
37 | O=C(O)CCc1nc2ccccc2[nH]c1=O | -2.59
38 | CN(C)c1ccc(C2/C(=C(/O)c3ccccc3)C(=O)C(=O)N2CCO)cc1 (centres undefined) | -1.23
39 | O=C1C2=C(Nc3[nH]c(=O)[nH]c(=O)c3C2c2ccc(F)cc2)c2ccccc21 (centres undefined) | -3.54
40 | CC(C)(C)OC(=O)n1ccc2cc(Br)ccc21 | 3.27 (active)
41 | Cc1ccc(C2CC(C(F)(F)F)n3ncc(C(=O)N(C)Cc4cn(C)nc4C)c3N2)cc1 (centres undefined) | -1.27
42 | Cc1ccc(-c2nnc(Nc3ccccc3)c3ccccc23)cc1S(=O)(=O)NCCO | 0.4
43 | CCn1c(C(O)c2ccc(C(C)C)cc2)nc2ccccc21 (centres undefined) | 1.03
44 | CSc1nnc(/N=C/c2ccccc2O)s1 | 0.16
45 | Cc1nc(N/N=C2\CCCc3ccccc32)sc1C | 0.78
46 | Cc1cc(C)nc(N2CCN(c3ncnc4sc5c(c34)CCCC5)CC2)n1 | 5.88
47 | O=C(C1Sc2nnc(-c3ccccc3)n2NC1c1ccc(F)cc1)N1CCOCC1 (centres undefined) | 2.92
48 | CCn1c(=O)c2c(n3c(SCC(N)=O)nnc13)-c1ccccc1CC21CCCCC1 | 5.92 (active)
49 | COc1ccc(-c2cc3nccc(-c4cc(F)ccc4O)n3n2)cc1 | 1.88
50 | Cn1c(N2CCCCC2)nc2c1c(=O)n(Cc1ccc(Cl)cc1Cl)c(=O)n2C | -1.04
51 | O=C(O)c1cnc(NCc2ccccc2)s1 | -1.01
52 | Cc1ccc(C(=O)CSc2nnc(-c3ccccc3)n2C)cc1 | 8.7

Row | SMILES | z-score
53 | O=C1c2oc3ccccc3c(=O)c2C(c2ccccc2F)N1c1nncs1 (centres undefined) | -0.05
54 | COc1cccc2c1OC(c1ccccc1F)N1N=C(c3ccccc3O)CC21 (centres undefined) | 5.58 (active)
55 | FC(F)(F)c1cccc(NC(=S)NNc2nccc(C(F)(F)F)n2)c1 | 3.39 (active)
56 | Cc1c(C#N)c(NC(=O)c2ccc(Cl)cc2)n(CC2CC2)c1C | 0.46
57 | CCOC(=O)c1c(C)nn(-c2ncccc2[N+](=O)[O-])c1C | -0.17
58 | CCOC(=O)c1nnn2c1nc(N1CCN(c3ccccc3)CC1)c1ccccc12 | 0.67
59 | COc1ccc(Nc2ncnc3sc(-c4ccccc4)cc23)c(OC)c1 | 8.39 (active)
60 | O=C(NC(=O)c1c(F)cccc1F)Nc1ccc(Br)cc1F | 0.21
61 | c1ccc(Nc2nc(-c3ccncc3)cs2)nc1 | 2.79
62 | CN1C(=O)C2(/C(=C(/O)c3ccc(Cl)cc3)C(=O)C(=O)N2CC2CCCO2)c2ccccc21 (centres undefined) | 0.79
63 | Cc1[nH]cc(Br)c(=O)c1OCC(=O)O | 4.04 (active)
64 | c1ccc(-c2cc(-c3ccccc3)[nH]n2)cc1 | 0.74
65 | Cc1onc(-c2ccccc2Cl)c1C(=O)OCC(=O)c1ccccc1 | 4.29 (active)
66 | CC(C(=O)N1CCCC1)N1c2cccc3cccc(c23)S1(=O)=O (centres undefined) | -0.76
67 | S=c1nn[nH]n1-c1ccc(Cl)cc1Cl | -0.38
68 | CCCCN1C(=O)C(c2c(C)[nH]n(-c3ccccc3)c2=O)(C(F)(F)F)C2=C1CC(C)(C)CC2=O (centres undefined) | -2.96
69 | COc1ccc(CCNCC(O)Cn2ccc3ccccc32)cc1OC (centres undefined) | -0.31
70 | COCCOC(=O)C1=C(C)NC2=C(C(=O)CC(C)(C)C2)C1c1ccc(Br)cc1 (centres undefined) | -0.9
71 | CC1(C)CC(=O)C=C(Nc2cc(-c3ccc(Cl)cc3)[nH]n2)C1 | 2.1
72 | COc1ccc2[nH]cc(CCC(=O)O)c2c1 | 2.43
73 | CC(C)(C)c1cc2nc(-c3ccc4c(c3)CCC4)cc(C(F)(F)F)n2n1 | -1.01
74 | COc1ccc(-c2c(-c3ccccc3)oc3ncnc(N)c23)cc1 | 4.1 (active)
75 | CC1=C(C(=O)OCc2ccccc2)C(c2ccc(O)cc2)C2=C(CCCC2=O)N1 (centres undefined) | 0.01
76 | CCN(C(=S)Nc1c(C)cccc1C)c1ccccc1 | 3.03 (active)
77 | Cc1ccc(C2Nc3nonc3NC3=C2C(=O)CC(C)(C)C3)cc1 (centres undefined) | -0.08
78 | COC(=O)c1ccc(/C=C/c2nc3cc(C)c(C)cc3o2)cc1 | -0.26

Row | SMILES | z-score
79 | CCOC(=O)c1cc(-c2ccccc2)sc1NC(=S)N1CCN(c2ccccc2)CC1 | 1.09
80 | O=C1/C(=C/c2ccc(Cl)cc2)CCC/C1=C\c1ccc(Cl)cc1 | -1.13
81 | O=C(CSc1nc2c(c(C(F)(F)F)n1)CCc1ccccc1-2)N1CCOCC1 | 0.53
82 | Cc1ccc2nc(-c3cccnc3)[nH]c2c1 | -0.74
83 | Cc1cccc(Cl)c1N=C(N)N=C(N)N | 1.97
84 | Cc1c(Br)c([N+](=O)[O-])nn1CC(=O)NCCCn1ccnc1 | -0.68
85 | COc1cccc(CNCc2ccc3c(c2)OCO3)c1 | 0.54
86 | C#CC(CCN1CCCCC1)(OC)c1ccccc1 (centres undefined) | -0.6
87 | O=C(CSc1ncnc2c1sc1nc(N3CCOCC3)c3c(c12)CCCC3)N1CCCCC1 | -0.18
88 | O=C(NNc1nc(-c2ccc(F)cc2)cs1)c1ccc(Cl)cc1 | 5.33 (active)
89 | Cc1cccc(C)c1NC(=S)NCCC(=O)O | 1.63
90 | CC(C)NC(=O)NNc1cc(N(C)C)c(C#N)c(N(C)C)n1 | -3.01
91 | O=C(O)c1ccc(NS(=O)(=O)c2cccc3nsnc23)cc1 | 1.86
92 | O=C1CC(c2ccccc2)N(c2ccc(OC(F)(F)F)cc2)C(=S)N1 (centres undefined) | -0.98
93 | Cc1[nH]nc2c1C(c1ccccc1Cl)C(C#N)=C(N)O2 (centres undefined) | -1.03
94 | CC(C)(C)c1cc(N/C=C/c2nnnn2-c2ccccc2)no1 | -0.3
95 | O=C(OCCN1CCOCC1)C1(c2ccccc2)CCCCC1 | -0.8
96 | CC1=C(C(=O)Nc2ccccc2)C(c2cccs2)C(C#N)=C(SCC(=O)O)N1 (centres undefined) | 0.54
97 | Nc1ccc(/C=C/c2nc3ccccc3[nH]2)cc1 | 4.8 (active)
98 | CCOC(=O)c1cc(CC)sc1NC(=O)c1cccc(C(F)(F)F)c1 | 0.82
99 | CCc1nc(-c2ccc(-c3ccccc3)nc2OC)no1 | 0.85
100 | CC(C)OC(=O)C1C(=O)CC(C)(O)C(C(=O)OC(C)C)C1c1ccc(O)cc1 (centres undefined) | -0.2
101 | O=C(CS(=O)(=O)c1ccc(C(F)(F)F)cn1)NNC(=O)c1ccccc1 | 0.59
102 | Cc1ccc(N2CC(=O)N(/N=C/c3ccc4c(c3)OCO4)CC2=O)cc1 | 3.3 (active)
103 | FC(F)(F)c1nc(-c2ccccc2)ncc1-c1nnnn1-c1ccccc1 | 3.06 (active)
104 | COc1cccc(/C=N/NC(=O)c2cc(C)nc3ccc(Br)cc23)c1O | 2.93
